# The panel holds about 83,000 compounds, 20% with a hit somewhere; the sample as a whole holds those more often.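 Activity criterion: percent growth below 10, measured after cells in 96-well plates were exposed to a single compound concentration for 48 hours.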 A number with no mark means an inactive call. Active and inactive are the calls of the source.
# What was measured:
# Assay in all cases: NCI-60 one-dose screen, 48 h (100 = growth as untreated, 0 = no growth, -100 = all killed)
# Settings in all cases: 10 µM unless noted
# [1] = system: HCT-15 colon
# [2] = system: HT29 colon
# [3] = system: SNB-75 CNS
# [4] = system: SNB-19 CNS
# [5] = system: U251 CNS
# [6] = system: PC-3 prostate
# [7] = system: SK-MEL-5 melanoma
# [8] = system: UACC-62 melanoma
# [9] = system: LOX IMVI melanoma
# [10] = system: SK-MEL-28 melanoma
SMILES,growth [1],growth [2],growth [3],growth [4],growth [5],growth [6],growth [7],growth [8],growth [9],growth [10]
COC(=O)CNC(=O)[C@H](Cc1ccccc1)NCc1ccncc1,101%,86.6%,92.4%,97.7%,92.3%,87.2%,101%,99.3%,103%,114%
Cc1cc2c(O)c(-c3cc(Cl)ccc3Cl)c3sc(=O)oc3c2cc1C,74.5%,103%,61.2%,77.6%,45.4%,29.2%,42.5%,52.2%,78.4%,81%
CCn1c(=S)sc2c(Nc3ccc(F)cc3)nc(-c3cccnc3)nc21,88.2%,41.6%,13.7%,78.9%,34.3%,56%,87.7%,56.7%,69.5%,86.2%
CC1(C)CC2=C3C=C[C@@H]4[C@@]5(C)CCC(=O)C(C)(C)[C@@H]5CC[C@@]4(C)[C@]3(C)CC[C@@]2(C(=O)O)CC1=O,57.2%,50.4%,10%,96.5%,61.2%,74.3%,55.2%,64%,87.2%,46.5%
COc1cc(/C=C/C(=O)c2cccc(Nc3nc(Nc4ccccc4)nc(Nc4ccccc4)n3)c2)cc(OC)c1OC,49.6%,48.8%,52.8%,93.9%,29.8%,24.7%,51%,64%,45.3%,68.9%
O=C(O)c1ccc(-n2cc(/C=N/Nc3ccc(F)cc3)c(-c3cc4ccccc4oc3=O)n2)cc1,33.9%,91%,85.6%,89.2%,104%,69.8%,93.6%,46.1%,46.6%,92.3%
O=C(Nn1c2c(sc1=NCc1ccccc1)C(=O)c1ccccc1C2=O)c1cc2ccc1CCc1ccc(cc1)CC2,55.3%,99.6%,33.9%,74.1%,70.7%,57.8%,51.3%,66.4%,35.7%,91.4%
CCCCOC(=O)OCc1cc(=O)c(O)co1,106%,101%,91.5%,99%,99.5%,99.6%,104%,99.4%,99.9%,107%
O=C(CSc1nc(-c2ccccc2)[nH]c1S(=O)(=O)c1ccccc1)NC1CC1,28.2%,95.1%,98.1%,101%,20.1%,80.8%,35.6%,94.6%,44.8%,120%
O=C(NNc1nccc(Nc2ccc(S(=O)(=O)Nc3ccncc3)cc2)n1)c1ccccc1,107%,94.4%,99%,109%,99.6%,100%,102%,101%,-40.5% (active),106%
CC(C)NC1CCC(Nc2ccnc3cc(Cl)ccc23)CC1 (stereo not given),99.1%,77.5%,83.7%,109%,87.7%,78.6%,90.8%,97.3%,86.6%,101%
O=C1/C(=C\c2cn(-c3ccccc3)nc2-c2ccc(-c3cccs3)cc2)CCc2ccccc21,37.8%,29.5%,45.8%,61%,66.2%,78.1%,66%,47.7%,56.9%,68.8%
N#C/C(=C/c1ccc([N+](=O)[O-])cc1)n1nnc2cc(F)c(F)cc21,-7.15% (active),69.4%,74.9%,73.7%,59%,52.5%,88.6%,57.2%,42.4%,97.6%
O=C(CN1C(=O)CCC1=O)Nc1ncc(Cc2ccc(F)cc2)s1,102%,106%,94.3%,96.3%,97.5%,92.4%,99.6%,92.1%,94.3%,106%
O=C(CCCCCCN1CC(=O)N2[C@H](c3cc(Br)cs3)c3[nH]c4ccccc4c3C[C@H]2C1=O)NO,96.9%,50.7%,26.2%,41.1%,33.3%,46.9%,27%,12%,8.65% (active),27.7%
CCN1C(=O)N(CC)C2C1NN=c1s/c(=C\c3cccc([N+](=O)[O-])c3)c(=O)n12 (stereo not given),11.6%,5.6% (active),22%,31.5%,13.7%,33.7%,-5.71% (active),32.5%,16.7%,61.4%
O=C1C(Cl)=C(Nc2ccc(O)cc2)C(=O)N1Cc1ccc(Cl)cc1,19.7%,11%,59%,69.5%,47.1%,45.9%,50.7%,65.3%,57.7%,61.6%
COc1cccc(NC(=O)Cn2cc(CN3CCN(c4ccnc5cc(Cl)ccc45)CC3)nn2)c1,89.8%,98%,75.5%,88.7%,96.3%,67.4%,59.3%,75.8%,86.8%,102%
NC(=O)CCC(C(=O)O)N1C(=O)c2ccc(O)cc2C1=O (stereo not given),101%,119%,128%,110%,100%,98.6%,107%,111%,97.2%,124%
CCCCNC(=O)Oc1ccc(/C(=C(/CC)Cc2ccccc2)c2ccc(OCCN3CCCCCC3)cc2)cc1,-29.9% (active),-21% (active),61.2%,45.2%,25.7%,39.8%,13.1%,24%,-93.6% (active),-6.15% (active)
COP(=O)(OC)C(C)(C)CC(=O)CC(C#N)(C#N)C(C#N)C#N,93.3%,107%,98.2%,99.3%,97.3%,92.5%,101%,96.1%,100%,104%
COC(=O)/C=C1/SC(=Nc2ccc(C)cc2)N(CCc2c[nH]c3ccc(O)cc23)C1=O,14.7%,90.9%,52%,51.8%,34.7%,39%,50.5%,42.2%,-17.8% (active),48.4%
Cn1cccc1C(=O)C1C(c2cccc([N+](=O)[O-])c2)C2C3CCCCC3CN2C12C(=O)Nc1ccc(Cl)cc12 (stereo not given),41.7%,41.9%,37.4%,53.2%,53.8%,35.2%,64.5%,60.1%,37.3%,83.2%
Oc1c(Cl)cc(Cl)cc1/C=N/Nc1nnc(N/N=C/c2cc(Cl)cc(Cl)c2O)c2ccccc12,20.6%,23.7%,13%,12.8%,21%,16.3%,-46.8% (active),13.2%,-52.3% (active),22.9%
Cc1ccc(-c2nc3nc(-c4ccccc4)nc(N4CCNCC4)c3o2)cc1,-77% (active),-74.4% (active),-90.7% (active),-80.6% (active),-90.2% (active),-81.6% (active),-95.8% (active),-87.8% (active),-78.6% (active),-90.1% (active)
CCOC(=O)c1cc(-c2ccc([N+](=O)[O-])cc2)n(-c2ccc(C(=O)O)c(O)c2)c1C,50.2%,44.2%,53.5%,90.7%,70.9%,23.5%,52%,54%,66.8%,90.5%

SMILES,growth [1],growth [2],growth [3],growth [4],growth [5],growth [6],growth [7],growth [8],growth [9],growth [10]
O=C(Cn1cc(CN2CCCCCC2)nn1)Nc1ccc2c(ccn2Cc2ccccc2)c1,93.3%,70.5%,76.1%,98.8%,80.8%,82.2%,87%,96.9%,98.2%,99.9%
Cc1ccccc1NC(=O)c1sc2nc(C)c(C(=O)/C=C/c3ccccc3)cc2c1N,-1.44% (active),-5.48% (active),-7.36% (active),2.8% (active),-35% (active),29%,17.7%,7.17% (active),-85.9% (active),42%
CCOC(=O)c1c2c(n3ccc(C)cc13)C(=O)c1ccccc1C2=O,85.2%,87.8%,100%,98.4%,92.8%,78%,82.1%,92.6%,94%,111%
N#C/C(=C\c1ccc2ccccc2c1)c1cc2ccccc2[nH]1,22.5%,10.9%,35.6%,43.8%,27.8%,33%,35.3%,32.2%,32.3%,55.3%
N#C/C(=C\c1ccc(-c2ccc(Cl)cc2)o1)C(=O)Nc1ncc(Cc2ccc(Cl)cc2)s1,37.6%,62.4%,-31.1% (active),79.1%,-33.9% (active),28.8%,94.7%,46.1%,15.5%,34.2%
CCN(CC)C(=S)SC(SC(=S)N(CC)CC)C(=O)c1nnn(-c2ccc([N+](=O)[O-])cc2)c1C,99%,87.3%,107%,90.8%,81.5%,78.1%,76.7%,86.5%,89%,104%
CC(C)(C)n1cc(-c2ccnc(NCCCNS(=O)(=O)c3ccc(F)cc3)c2)c(-c2cccc(F)c2)n1,5.18% (active),6.93% (active),85%,72.7%,45.5%,46.1%,33.7%,72.7%,33.7%,82.4%
COC(=O)c1ccc2c(c1)C(=O)c1c-2n(CCCN)c(=O)c2cc([N+](=O)[O-])ccc12,-96.1% (active),-100% (active),-99.2% (active),-59.3% (active),-100% (active),-70.1% (active),-100% (active),-100% (active),-100% (active),-100% (active)
COc1cc(-c2nc(SCCC(C)C)nc(Nc3ccccc3Cl)c2C#N)cc(OC)c1OC,93%,89.1%,89.3%,98.9%,106%,81.4%,89.2%,81%,101%,98.8%
N#Cc1cnc(NCCc2ccncc2)nc1-n1cnc2ccccc21,36.8%,49%,82.6%,94.7%,58.7%,64.1%,79.8%,48.5%,41.2%,80.9%
O=C1NCCC12CCN(c1c(Cl)cncc1-c1ccc(O)cc1)CC2,105%,94.2%,112%,98.9%,94.9%,98.8%,94.4%,90.2%,87.7%,103%
CN([O-])c1nc(N(C)[O-])nc(N2CCOCC2)n1.CN([O-])c1nc(N(C)[OH2+])nc(N2CCOCC2)n1.[Fe+3],104% [100 µM],102% [100 µM],96.1% [100 µM],108% [100 µM],38.7% [100 µM],65.9% [100 µM],95.5% [100 µM],81.6% [100 µM],38.9% [100 µM],-26.4% [100 µM] (active)
Cc1noc(C)c1C(=O)OCc1coc2ccccc2c1=O,52.5%,66%,81.6%,82.7%,72.8%,70.1%,80%,54.7%,70.8%,86.8%
Cc1ccc(-c2csc(NC(=O)CN3CCN(c4cc5c(cc4F)c(=O)c(C(=O)O)cn5C4CC4)CC3)n2)cc1,10.2%,0.375% (active),20.1%,27.7%,7.62% (active),6.64% (active),-26.4% (active),19.1%,0.737% (active),41%
Cc1cc2c(O)c(-c3cccc(Cl)c3)c3sc(=O)oc3c2cc1C,43.2%,111%,36.1%,45.4%,21.9%,60.9%,18.9%,27%,45.1%,52.2%
CC(C)c1ccc(NC(=O)Nc2ccc(NC(=O)CCCC(=O)NOCc3ccccc3)cc2)cc1,99.8%,79.4%,80.2%,91.3%,85.6%,93.3%,83.8%,89.2%,82.2%,94.4%
CN1CCN(c2ccc(NC(=O)c3cncnc3Nc3ccc(OCc4ccccn4)c(Cl)c3)cc2)CC1,-44.4% (active),-14.8% (active),59.8%,69.6%,2.96% (active),61%,47.2%,-69.9% (active),-22.1% (active),-86% (active)
COc1ccc(Cc2cc(-c3ccccc3)nn(Cc3ccccc3)c2=O)cc1OC,28.7%,29.1%,58.3%,46.5%,32.7%,20.8%,-3.54% (active),30.6%,48.4%,59.3%
Cc1cc2c([nH]1)CSc1cc(S(=O)(=O)c3ccccc3)c(=O)[nH]c1-2,17.7% [100 µM],10.5% [100 µM],20% [100 µM],37.4% [100 µM],15.5% [100 µM],23% [100 µM],-36.7% [100 µM] (active),19.1% [100 µM],12.1% [100 µM],17.9% [100 µM]
CCOC(=O)C1=NN(c2ccccc2)C(=O)/C1=C\N1C(=O)CC(=O)NC1=S,105%,99.7%,10.6%,97.4%,91%,96.4%,99.6%,87.5%,93.7%,114%
C=C(C)[C@@H]1CC[C@]2(C(=O)OC)CC[C@]3(C)[C@H](CC[C@@H]4[C@@]5(C)C/C(=C/NC(N)=S)C(=O)C(C)(C)[C@@H]5CC[C@]43C)[C@@H]12,92.8%,71%,118%,97.1%,90.7%,67.6%,87.1%,87.4%,90.2%,98.9%
CCN(CC)c1nc(SCc2ccccc2Cl)ncc1C,96.4%,107%,97.8%,96.4%,92.6%,89.9%,83.8%,81.2%,95.9%,118%
O=C(/C=C/c1ccc(Cl)cc1)c1cccc(Nc2nc(Nc3ccccc3)nc(Nc3ccccc3)n2)c1,83.9%,99.1%,71.9%,111%,82.7%,87.9%,85.6%,96.9%,88.2%,100%
O=C1NC(=O)c2c1c1c3ccccc3ccc1c1[nH]c3ccc(Br)cc3c21,13.4%,26.4%,22.8%,23.8%,20.7%,3.55% (active),-82.5% (active),29.9%,22.8%,44.4%
C/C(Nc1ccc(Cl)c(Cl)c1)=C1\CCOC1=O,84%,84.8%,78.6%,106%,91%,86.8%,101%,71.2%,67.6%,111%
COC(=O)c1n[nH]c2ccc3nc(-c4cn[nH]c4C(F)(F)F)c4c(c3c12)CCCC4,39%,25.7%,28.8%,68.7%,41.7%,64.4%,40.4%,21.6%,21.7%,25.5%

# Reference: PubChem BioAssay (NCI)
